In general, AC50 refers to the midpoint of the concentration-response curve, whichever way the signal moves.

Screen size: about 16,000 compounds; about 5,100 (32%) were called active. Another 25% or so got no clear call; they are omitted. The call rests on the fitted dose curve; in most records, active means well fitted curve in the direction sought with a large enough effect; inconclusive means small, poorly fitted or top-dose-only effect, or effect the other way; inactive means no such curve, though single readings can be large or run the other way. The list shows a part of the results.
On the % scale 0 is the no-effect control and ±100 the full control effect.

Chain of Cytochrome P450 3A4 (Homo sapiens) (P08684 whole entry, looked up): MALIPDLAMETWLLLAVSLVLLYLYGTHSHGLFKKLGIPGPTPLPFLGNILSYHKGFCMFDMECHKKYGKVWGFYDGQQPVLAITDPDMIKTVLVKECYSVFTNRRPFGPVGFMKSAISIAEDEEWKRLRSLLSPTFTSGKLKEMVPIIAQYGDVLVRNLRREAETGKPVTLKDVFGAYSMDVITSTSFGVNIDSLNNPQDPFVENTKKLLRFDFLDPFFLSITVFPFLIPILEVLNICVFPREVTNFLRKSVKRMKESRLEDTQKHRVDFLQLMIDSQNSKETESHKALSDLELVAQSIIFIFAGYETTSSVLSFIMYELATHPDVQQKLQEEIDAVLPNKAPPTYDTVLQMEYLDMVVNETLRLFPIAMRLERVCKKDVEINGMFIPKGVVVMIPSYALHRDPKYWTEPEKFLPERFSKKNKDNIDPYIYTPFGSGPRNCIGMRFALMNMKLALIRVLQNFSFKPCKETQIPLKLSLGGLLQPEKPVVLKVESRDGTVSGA

This assay addresses Cytochrome P450 3A4 (Homo sapiens) (UniProt P08684). The experiment in a line: Cytochrome panel assay with activity outcomes. The conditions noted are these: recombinant CYP, pro-luciferin dealkylation, luminescence, p450-cyp3a4; series mostly up to 57.1 µM.
With `CS(=O)(=O)N1CCN(c2c(Cl)cccc2[N+](=O)[O-])CC1`, the AC50 result is “inactive”.

Take `CCc1noc(C)c1C(=O)Nc1nc(-c2cc(C)ccc2C)c(C)s1`: the half-maximal activity concentration (AC50) was 3.55 µM (active).

As for `S=C(NCc1ccccn1)Nc1cccc(Cl)c1`, the AC50 was 10 µM (active).

For `O=C(NC(=S)Nc1ccc(Oc2ccc(Cl)cc2)cc1)c1ccccc1`, the AC50 entry was “inactive”.

As for `CCC(C)Nc1nc(OCC(F)(F)F)nc(OCC(F)(F)F)n1` (configuration not stated), the activity, negative = inhibition was 4.7% [at 11.4 µM] (inactive).

As to `Cc1sc2ncnc(OCC(=O)NC(C)C)c2c1C`, the activity, negative = inhibition is 0.697% [at 11.4 µM] (inactive).

On to `COc1ccccc1-c1nnc(SCc2nc3ccccc3s2)n1C`, for which the AC50 is 17.8 µM (active).

On to `COc1ccc(Nc2cc(=O)n(C3CCCCC3)c(=O)[nH]2)c(OC)c1`, for which the AC50 was 12.6 µM (active).

As for `CCOC(=O)CCN1C(=O)[C@H]2[C@H]3[C@H](O)[C@H](O)C/C(=N/OC[C@@H](O)COCc4ccco4)[C@H]3CC[C@@H]2C1=O`, the activity, negative = inhibition was -22.6% [at 11.4 µM] (inactive).

On to `Clc1ccc2c(NC3CCC(N4CCCCC4)CC3)ccnc2c1` (configuration not stated), for which the activity, negative = inhibition is -1.29% [at 11.4 µM] (inactive).

On to `COc1c(NC(C)=O)c2ccccc2c2ccccc12`, for which the activity, negative = inhibition is -28.7% [at 11.4 µM] (inactive).

Turning to `CCc1nc(N[C@H](C(=O)O)C(C)CC)c2oc3ccccc3c2n1` (some centres not stated), the AC50 entry is “inactive”.

In the case of `O=C(OCc1ccc(Cl)cc1Cl)c1cccnc1Cl`, the AC50 result is “inactive”.

Regarding `CC(=O)NC1=NN(c2ccccc2)C(=O)C1`, the AC50 result was “inactive”.

As to `CCCOc1ccccc1C1CC(=O)NC(C)=C1C(=O)OCC(C)C` (configuration not stated), the AC50 was 28.2 µM (active).

As to `Cc1cccc(CNc2nc(-c3cccnc3)nc3ccccc23)c1`, the AC50 was 1 µM (active).

With `c1csc(CNc2ccnc(-c3ccoc3)n2)c1`, the AC50 was 7.94 µM (active).

For the molecule `Cc1c(N(C)C)c(=O)n(-c2ccccc2)n1C`, the AC50 result was “inactive”.

With `COc1ccc(CNc2ncncc2-c2cccc(C#N)c2)c(OC)c1`, the concentration at half-maximal activity (AC50) was 0.316 µM (active).

Consider `O=C(OCC1CC(c2ccccc2)=NO1)c1ccc(Cl)cc1` (configuration not stated), for which the AC50 entry is “inactive”.

On to `CCN(Cc1ccccc1)Cc1cccc([N+](=O)[O-])c1`, for which the AC50 entry is “inactive”.

Regarding `COc1ccc2c(c1OC)C(=O)N(C(C)C(=O)O)C2=O` (configuration not stated), the AC50 result was “inactive”.

As to `CCCNC(=O)OC[C@@H]1O[C@H](CCO/N=C(\C)CCN2CCc3nc(CC)c(CC)cc3C2)C=C[C@@H]1Oc1ccc(OC)cc1`, the concentration at half-maximal activity (AC50) was 3.98 µM (active).

`COC(=O)[C@@]1(Cc2ccccc2)[C@H]2c3cc(C(=O)N(C)C)n(Cc4c(CO)[nH]cc(C)c4=O)c3C[C@H]2CN1C(=O)c1ccccc1`: the half-maximal activity concentration (AC50) is 1.58 µM (active).

Regarding `CN[C@@H]1[C@H](O[C@H]2[C@@H](O[C@@H]3[C@@H](O)[C@@H](O)[C@@H](N=C(N)N)[C@@H](O)[C@@H]3N=C(N)N)O[C@@H](C)[C@]2(O)CO)O[C@H](CO)[C@@H](O)[C@@H]1O`, the AC50 result is “inactive”.

For `CCn1c(SCC(=O)Nc2sc3c(c2C(N)=O)CCC(C)C3)nnc1-c1ccco1` (configuration not stated), the AC50 was 7.08 µM (active).

`Cc1cccc(NC(=S)N(CCc2nc3cc(C)c(C)cc3[nH]2)Cc2cccnc2)c1`: the AC50 is 2.24 µM (active).

For `COc1ccccc1CN1CC[C@@]2(CCCN(C(=O)c3ccco3)C2)C1`, the AC50 was 20 µM (active).

As for `CC1=NN(c2ccccc2)C(=O)/C1=C\c1c(C)[nH]n(-c2ccccc2)c1=O`, the AC50 result is “inactive”.

For `c1ccc(CSc2nnc([C@@H]3CCCN3)o2)cc1`, the activity, negative = inhibition is -4.35% [at 11.4 µM] (inactive).

In the case of `Cc1cccc2nc(C(F)(F)F)nc(=O)n12`, the activity, negative = inhibition is 0.743% [at 2.29 µM] (inactive).

Regarding `Cn1nnnc1SCC(=O)Nc1ccccc1[N+](=O)[O-]`, the AC50 result was “inactive”.

For the molecule `CC1CCCN(CCCNC(=O)C2CC(=O)N(c3ccc(F)c(Cl)c3)C2)C1` (configuration not stated), the AC50 result is “inactive”.

For the molecule `NC(=O)C1=CN([C@@H]2O[C@@H](COP(=O)(O)OP(=O)(O)OC[C@@H]3O[C@H](n4cnc5c(N)ncnc54)[C@@H](OP(=O)(O)O)[C@@H]3O)[C@H](O)[C@@H]2O)C=CC1`, the AC50 entry was “inactive”.

As to `CC(C)N(C(=O)CSc1nc2ccccc2n1-c1ccccc1)C(C)C`, the AC50 was 7.94 µM (active).

Turning to `Cn1c(=O)n(C)c2cc(/C=N/n3cnnc3)ccc21`, the activity, negative = inhibition is 2.58% [at 2.29 µM] (inactive).

With `O=[N+]([O-])c1nccn1C[C@H](O)CN1CCCCC1`, the activity, negative = inhibition was -20.2% [at 11.4 µM] (inactive).

With `CCOC(=O)C1CCCN(C(=O)CSCc2ccccc2)C1` (configuration not stated), the AC50 is 25.1 µM (active).

`CN(C)CCCN1CCC2(CCC(C(C)(C)C)CC2)CC1`: the activity, negative = inhibition was 1.95% [at 11.4 µM] (inactive).

In the case of `Cc1nc2cncnc2n(Cc2ccccc2)c1=O`, the AC50 entry is “inactive”.

For the molecule `COC(=O)C1CCC(C)(C(=O)Nc2ccccc2)C1(C)C` (configuration not stated), the activity, negative = inhibition was -9.58% [at 11.4 µM] (inactive).

As for `O=C(COc1cccc2ccccc12)NNC(=O)c1cccs1`, the AC50 is 25.1 µM (active).

Consider `CC1=C(C(=O)Nc2ccccc2)C(c2ccco2)NC(=S)N1` (configuration not stated), for which the activity, negative = inhibition was 0.933% [at 2.29 µM] (inactive).

With `CO[C@H]1C=CO[C@]2(C)Oc3c(C)c(O)c4c(O)c(c5c(c4c3C2=O)NC2(CCN(CC(C)C)CC2)N=5)=NC(=O)C(C)=CC=C[C@@H](C)[C@@H](O)[C@@H](C)[C@@H](O)[C@@H](C)[C@@H](OC(C)=O)[C@@H]1C`, the AC50 result was “inactive”.

For the molecule `Cc1ccc2cc(C(=O)O)c(C)nc2c1`, the AC50 result is “inactive”.

With `COc1ccc(CCNC(=O)CCCCCN2C(=O)c3ccccc3C2=O)cc1`, the concentration at half-maximal activity (AC50) was 6.31 µM (active).

For the molecule `Cc1cc(C)cc(N2C(=O)CC(Sc3nnnn3-c3ccccc3)C2=O)c1` (configuration not stated), the AC50 is 2 µM (active).

For `CC1(C)CC(O)CC(C)(C)N1CC(O)COCCOc1ccc(Br)cc1` (configuration not stated), the AC50 result was “inactive”.

As for `COc1ccccc1CNc1nc(-c2ccc(N(C)C)cc2)nc2ccccc12`, the AC50 was 3.16 µM (active).

As to `COc1cccc(C(=O)Nc2ccc(-c3nnc(-c4ccco4)o3)cc2)c1`, the concentration at half-maximal activity (AC50) was 4.47 µM (active).

For the molecule `CCOc1ccc(NC(=O)CSc2nc(C)c3c(c2C#N)CCCC3)cc1`, the half-maximal activity concentration (AC50) is 12.6 µM (active).

Turning to `CC(C)OC(=O)/C(=C\c1ccc2c(c1)c1ccccc1n2C)NC(=O)c1ccccc1`, the AC50 was 1.12 µM (active).

With `CCN(CC)c1ccc(NC(=O)c2cccnc2)c(C)c1`, the activity, negative = inhibition was 1.22% [at 2.29 µM] (inactive).

On to `CC1CN(C(=S)NC(=O)c2ccc([N+](=O)[O-])cc2)CC(C)O1` (configuration not stated), for which the activity, negative = inhibition was 2.57% [at 2.29 µM] (inactive).

As for `CCc1nnc(NC(=O)CCC(=O)NCc2ccccc2OC)s1`, the AC50 result was “inactive”.

On to `COc1cccc(Nc2ncc3nc(C)c(=O)n(Cc4cccs4)c3n2)c1`, for which the AC50 is 3.98 µM (active).

Consider `O=C(Oc1ccccc1)N1CCC2(CC1)CCN(c1ccncc1)CC2`, for which the AC50 entry was “inactive”.

These data come from PubChem BioAssay AID1851 (National Center for Advancing Translational Sciences (NCATS), 2009).
